# Records with an inconclusive call do not appear. Activity calls are given as the source filed them. Rule for the calls, unless noted: active = hit-call score of the fitted dose curve at least 0.9, where 1 is the maximum; inactive = score below 0.9.
# Tests used:
# [1] = CCTE_Deisenroth_5AR_NBTE_donor: CCTE's 5alpha-reductase NanoBRET Target Engagement Assay […], Deisenroth Lab (AID 2284319); conditions: actives raise or lower the signal
# Method in brief: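 HEK293T cells transiently expressing SRD5A2-NanoLuc, exposed 5 h to chemicals (8 points, 10 nM - 29.9 uM), with testosterone tracer for the final 2 h. Donor luminescence at 460 nm read after Nano-Glo substrate plus extracellular NanoLuc inhibitor; bidirectional fit versus DMSO.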
# [2] = CCTE_Deisenroth_5AR_NBTE_acceptor: CCTE's 5alpha-reductase NanoBRET Target Engagement Assay - Autofluorescence Screen, Deisenroth Lab (AID 2284321); conditions: actives raise or lower the signal;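 note: compound fluorescence in the acceptor channel under 460 nm excitation flags autofluorescence artifacts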
# Method in brief: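 Acceptor-channel fluorescence flags artifacts, with excitation fixed at 460 nm. Nominal 100 uM chemical samples were read in triplicate runs, and signal changes were fitted in both directions relative to DMSO.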
# SRD5A2 (gene 6716) = experiment: CCTE_Deisenroth_5AR_NBTE_ratio: CCTE's 5alpha-reductase NanoBRET Target Engagement Assay - Ratio, Deisenroth Lab (AID 2284322); conditions: actives raise or lower the signal
# Method in brief: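 HEK293T cells transiently expressing an SRD5A2-NanoLuc fusion (20 h post-transfection) were exposed to test chemical (10 nM - 29.9 uM, 8 points) for 3 h, then testosterone tracer for a further 2 h. Acceptor/donor BRET ratio was fitted bidirectionally against DMSO baseline.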
# SERPINA7 (gene 6906) = experiment: CCTE_GLTED_hTBG: CCTE's human Thyroxine-binding Globulin (TBG) Inhibition Assay, Great Lakes Toxicology and Ecology Division (GLTED) Lab (AID 2284343; active = hit-call score of the fitted dose curve at least 0.9, where 1 is the maximum;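 note: active chemicals lower fluorescence versus DMSO baseline by displacing probe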)
# Method in brief: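 Cell-free displacement of the fluorescent probe ANSA from human thyroxine-binding globulin after 2 h exposure. Read-out at ex 380/em 475 nm; DMSO baseline.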
# [3] = CCTE_Padilla_ZF_Score.General: CCTE's 144 Hour Post-fertilization zebrafish Assay Score for General Malformation, Padilla Lab (AID 2284411)
# Method in brief: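 Malformation, death and hatching were scored at 6 dpf by two blinded observers under a stereo microscope. Embryos were dosed singly from 6-8 hpf in sealed plates of 10% Hanks' at 26C and rinsed on 5 dpf; DMSO baseline.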
# IYD (gene 389434) = experiment: CCTE_GLTED_hIYD: CCTE's human Iodotyrosine Deiodinase (xIYD) Inhibition Assay, Great Lakes Toxicology and Ecology Division (GLTED) Lab (AID 2284317; active = hit-call score of the fitted dose curve at least 0.9, where 1 is the maximum;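 note: cell-free human IYD enzyme made in baculovirus insect cells; iodide freed from monoiodotyrosine measured by cerium arsenite color change at 420 nm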)
# Method in brief: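 In the IYD assay, iodide released from MIT by insect-cell-expressed human enzyme was quantified after 3 h via Sandell-Kolthoff rate at 420 nm, with plate-wise normalization to MNT and solvent controls.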
# TTR (gene 7276) = experiment: CCTE_GLTED_hTTR_0.125uM: CCTE's human Transthyretin (hTTR) Inhibition Assay, with 0.125uM TTR, Great Lakes Toxicology and Ecology Division (GLTED) Lab (AID 2284431);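 note: hits lower the fluorescence signal relative to DMSO baseline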
# Method in brief: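 TTR at 0.125uM incubated 2 h with test chemical; displacement of bound ANSA read by fluorescence (ex 380, em 475). Activity is signal loss versus DMSO baseline.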
# [4] = CCTE_Deisenroth_H295R-HTRF_384WELL_ESTRADIOL: CCTE's H295R-HTRF Assay Evaluation of Estradiol Concentration, Deisenroth Lab (AID 2284361); conditions: actives raise or lower the signal
# Method in brief: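 Estradiol secreted into medium by H295R adrenocortical cells, quantified by HTRF after 48 h dosing over a nine-point 0.001 - 100 uM final range; gain or loss versus DMSO. Parallel ATP-luminescence viability readout; n=5 experiments.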
# [5] = CCTE_Deisenroth_H295R-HTRF_384WELL_TESTOSTERONE: CCTE's H295R-HTRF Assay Evaluation of Testosterone Concentration, Deisenroth Lab (AID 2284373); conditions: actives raise or lower the signal
# Method in brief: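 Secreted testosterone was quantified by HTRF immunoassay of medium from human adrenocortical H295R cells after 48 h chemical exposure at 0.001–100 uM final. Gain or loss was fitted against DMSO. ATP-based viability was read on matched wells, five experimental replicates.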
# [6] = CCTE_Deisenroth_H295R-HTRF_384WELL_CTOX: Cytotoxicity Assessment in CCTE's H295R-HTRF Assay, Deisenroth Lab (AID 2284380; active = hit-call score of the fitted dose curve at least 0.9, where 1 is the maximum)
# Method in brief: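 Luminescent ATP viability readout (CellTiter-Glo 2.0), multiplexed on plates used for hormone sampling, after 48 h chemical exposure. Human H295R cells; final concentrations 0.001–100 uM in nine steps, technical triplicates, five experiments; DMSO baseline.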
# [7] = IUF_NPC2-5_viability_120hr: Viability Assessment at 120 hours in the Leibniz Research Institute for Environmental Medicine (IUF) Neural Progenitor Cell Migration and Differentiation Assay (NPC2-5) (AID 2284312)
# Method in brief: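 Human fetal (GW 16-19) neural progenitor spheres of 0.3 mm were plated on poly-D-lysine/laminin in N2 differentiation medium and exposed from day 0 for 120 h, with half-medium refresh at day 3. Viability was read as alamar blue resazurin-to-resorufin fluorescence against DMSO.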
# [8] = CCTE_Mundy_HCI_iCellGluta_NOG_NeuriteLength: CCTE's Neurite Outgrowth Assay in iCellGluta cells for Neurite Length, Mundy Lab (AID 2284318; active = hit-call score of the fitted dose curve at least 0.9, where 1 is the maximum)
# Method in brief: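 Automated high-content imaging of betaIII-tubulin (Alexa Fluor-488) and Hoechst-stained cells gave neurite length, normalized to the DMSO baseline.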
# [9] = IUF_NPC1_cytotoxicity_72hr: Cytotoxicity Assessment at 72 hours in the Leibniz Research Institute for Environmental Medicine (IUF) Neural Progenitor Cell Proliferation Assay (NPC1) (AID 2284332; active = hit-call score of the fitted dose curve at least 0.9, where 1 is the maximum;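 note: rising LDH signal means more cytotoxicity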)
# Method in brief: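 Cytotoxicity by LDH membrane-integrity assay on medium supernatants, fluorescence via resazurin reduction, after 3-day single exposure of primary hNPC spheres at 37C, pH 7.2-7.6 with growth factors. Fitted upward against baseline.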
# [10] = CCTE_Mundy_HCI_iCellGluta_NOG_NeuronCount: CCTE's Neurite Outgrowth Assay in iCellGluta cells for Neuron Count, Mundy Lab (AID 2284340; active = hit-call score of the fitted dose curve at least 0.9, where 1 is the maximum;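 note: cells fixed about 48 h after compound addition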)
# Method in brief: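 Neuron count read by automated high-content imaging of Hoechst 33342 and betaIII-tubulin/Alexa Fluor-488 labelling in human iPSC glutamatergic neurons. Activity fitted relative to DMSO.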
# [11] = CCTE_Mundy_HCI_iCellGluta_NOG_NeuriteCount: CCTE's Neurite Outgrowth Assay in iCellGluta cells for Neurite Count, Mundy Lab (AID 2284342; active = hit-call score of the fitted dose curve at least 0.9, where 1 is the maximum;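 note: chemical exposure about 48 hours starting 2 hours after plating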)
structure (smiles),measurement,setting,value
CC1CC(OC(=O)c2ccccc2O)CC(C)(C)C1 (centres undefined),outcome,[1],inactive
same,outcome,[2],inactive
same,outcome,SRD5A2 (gene 6716),inactive
c1ccc(CCCc2ccccn2)cc1,AC50,SERPINA7 (gene 6906),22.2 µM (active)
CCn1c2ccccc2c2cc(N)ccc21,outcome,[3],inactive
CCCCCC(CO)CCC (centres undefined),outcome,[1],inactive
same,outcome,[2],inactive
same,outcome,SRD5A2 (gene 6716),inactive
CCCCC(CC)COCCC#N (centres undefined),outcome,[3],inactive
CCN(CC)c1ccc2c(-c3ccccc3C(=O)O)c3ccc(=[N+](CC)CC)cc-3oc2c1,outcome,[1],inactive
same,outcome,[2],inactive
same,AC50,SRD5A2 (gene 6716),22.1 µM (active)
CCCCCCCCCCCCCCCC(=O)OC[C@H](O)[C@H]1OC(=O)C(O)=C1O,AC50,IYD (gene 389434),25.6 µM (active)
same,outcome,[1],inactive
same,outcome,[2],inactive
same,outcome,SRD5A2 (gene 6716),inactive
CSc1nc(NC2CC2)nc(NC(C)(C)C)n1,AC50,TTR (gene 7276),10.8 µM (active)
Cc1ccc(S)cc1,AC50,SERPINA7 (gene 6906),1.59 µM (active)
C#C[C@]1(O)CC[C@H]2[C@@H]3CCC4=Cc5oncc5C[C@]4(C)[C@H]3CC[C@@]21C,AC50,[4],38.2 µM (active)
same,AC50,[5],0.362 µM (active)
same,outcome,[6],inactive
O=C1OC2(c3cc(Br)c(O)c(Br)c3Oc3c2cc(Br)c(O)c3Br)c2c(Cl)c(Cl)c(Cl)c(Cl)c21,AC50,IYD (gene 389434),23.7 µM (active)
O=C1CCCCCCCCCCCCCCO1,outcome,[3],inactive
N#Cc1ccc(CC(=NNC(=O)Nc2ccc(OC(F)(F)F)cc2)c2cccc(C(F)(F)F)c2)cc1,outcome,[7],inactive
same,outcome,[8],inactive
same,outcome,[9],inactive
same,outcome,[10],inactive
CCCCCCCCCCCCCC(=O)O,AC50,IYD (gene 389434),100 µM (active)
same,outcome,[1],inactive
same,outcome,[2],inactive
same,outcome,SRD5A2 (gene 6716),inactive
same,AC50,TTR (gene 7276),1.93 µM (active)
CCCCCCCCC=O,outcome,[3],inactive
BrC1CCC(Br)C(Br)CCC(Br)C(Br)CCC1Br (centres undefined),outcome,[1],inactive
same,outcome,[2],inactive
same,outcome,SRD5A2 (gene 6716),inactive
CC(C)=CCCC(C)=CCCC(C)=CCO,AC50,TTR (gene 7276),19.9 µM (active)
O=Nc1ccc(Nc2ccccc2)cc1,AC50,[1],23.4 µM (active)
same,AC50,[2],50 µM (active)
same,AC50,SRD5A2 (gene 6716),75.4 µM (active)
same,AC50,SERPINA7 (gene 6906),15.9 µM (active)
same,AC50,TTR (gene 7276),7.46 µM (active)
CN(C)C(=N)N=C(N)N,outcome,[7],inactive
same,outcome,[8],inactive
same,outcome,[9],inactive
same,outcome,[11],inactive
O=[N+]([O-])c1cc(C(F)(F)F)ccc1Cl,outcome,[3],inactive
CCCCCCCCCCCCCCCC(=O)O,AC50,IYD (gene 389434),80.9 µM (active)
CCN(CC)c1ccc(C(=C2C=CC(=[N+](CC)CC)C=C2)c2ccc(S(=O)(=O)O)cc2S(=O)(=O)[O-])cc1,outcome,[1],inactive
same,AC50,[2],13 µM (active)
same,AC50,SRD5A2 (gene 6716),3.22 µM (active)
O=C(Oc1ccccc1)c1ccc(O)cc1,AC50,SERPINA7 (gene 6906),12.6 µM (active)
same,AC50,TTR (gene 7276),0.326 µM (active)
O=c1cc(-c2ccccc2)oc2cc(O)cc(O)c12,AC50,TTR (gene 7276),0.06 µM (active)
O=C(O)c1cn(C2CC2)c2cc(N3CCNCC3)c(F)cc2c1=O,outcome,[3],inactive
O=C1c2ccccc2C(=O)N1SC1CCCCC1,AC50,SERPINA7 (gene 6906),29.4 µM (active)
CC(C)=CCC[C@](C)(O)[C@@H]1CC=C(C)CC1,outcome,[1],inactive
same,outcome,[2],inactive
same,outcome,SRD5A2 (gene 6716),inactive
same,AC50,SERPINA7 (gene 6906),19.2 µM (active)
CCCCCCCCCCCCCOS(=O)(=O)O,AC50,IYD (gene 389434),34.2 µM (active)
same,AC50,[1],50 µM (active)
same,AC50,[2],43.2 µM (active)
same,AC50,SRD5A2 (gene 6716),81.8 µM (active)
same,AC50,SERPINA7 (gene 6906),31 µM (active)
same,AC50,TTR (gene 7276),1.6 µM (active)
CC(C)c1ccc(C(C)C)cc1,outcome,[3],inactive
CCCCCCCCCC=O,outcome,[3],inactive
same,AC50,TTR (gene 7276),9.95 µM (active)
